Drawing on PubChem BioAssay AID1645853 (Buhrlage Lab, Dana-Farber Cancer Institute and Novartis …, 2021), this text covers inhibition for 67 molecules.

About 2,000 (4.3%) of roughly 47,000 compounds were called active. The sample as a whole holds a higher share of actives than the screen did. A number with no mark means an inactive call. No stated cut-off is given here; in the data, active means inhibition above about 30%; inactive means the rest.

The assay deals with Ubiquitin carboxyl-terminal hydrolase 8 (Homo sapiens) (UniProt P40818). Description: inhibitors of human USP8 deubiquitinase (AID 1645853). The conditions noted are these: purified USP8, Ub-rhodamine cleavage fluorescence, 30 min; at 20 µM; active compounds read high.
Ubiquitin carboxyl-terminal hydrolase 8 (Homo sapiens), sequence (P40818 whole entry, looked up): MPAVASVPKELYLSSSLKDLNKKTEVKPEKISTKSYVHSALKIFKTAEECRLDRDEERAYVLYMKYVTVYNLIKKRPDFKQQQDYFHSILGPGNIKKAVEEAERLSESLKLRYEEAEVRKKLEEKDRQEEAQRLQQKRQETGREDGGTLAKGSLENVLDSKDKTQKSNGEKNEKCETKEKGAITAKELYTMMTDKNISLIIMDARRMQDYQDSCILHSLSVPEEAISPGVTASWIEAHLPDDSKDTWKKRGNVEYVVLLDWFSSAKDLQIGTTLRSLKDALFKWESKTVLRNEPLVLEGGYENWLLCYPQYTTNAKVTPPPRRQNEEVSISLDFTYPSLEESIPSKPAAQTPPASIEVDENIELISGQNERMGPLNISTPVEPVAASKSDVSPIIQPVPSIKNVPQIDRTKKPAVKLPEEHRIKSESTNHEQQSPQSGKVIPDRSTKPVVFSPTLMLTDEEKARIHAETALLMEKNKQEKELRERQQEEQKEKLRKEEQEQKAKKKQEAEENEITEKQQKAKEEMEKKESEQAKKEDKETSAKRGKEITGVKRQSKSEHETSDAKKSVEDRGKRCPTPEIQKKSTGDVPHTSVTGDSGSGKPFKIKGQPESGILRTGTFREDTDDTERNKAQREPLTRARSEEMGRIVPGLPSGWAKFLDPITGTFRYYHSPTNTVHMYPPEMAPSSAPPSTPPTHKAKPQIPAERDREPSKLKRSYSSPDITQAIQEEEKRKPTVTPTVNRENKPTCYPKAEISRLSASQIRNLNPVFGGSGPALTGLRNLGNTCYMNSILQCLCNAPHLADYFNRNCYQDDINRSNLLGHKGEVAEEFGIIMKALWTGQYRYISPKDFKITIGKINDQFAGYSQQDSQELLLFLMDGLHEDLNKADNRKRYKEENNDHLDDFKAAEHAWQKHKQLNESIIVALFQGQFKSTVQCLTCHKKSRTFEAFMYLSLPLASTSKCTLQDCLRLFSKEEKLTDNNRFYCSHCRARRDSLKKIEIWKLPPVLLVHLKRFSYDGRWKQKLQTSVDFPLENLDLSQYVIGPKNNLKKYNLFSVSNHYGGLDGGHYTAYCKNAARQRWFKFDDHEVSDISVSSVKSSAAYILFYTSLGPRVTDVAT
Usually inhibition stands for the relative decrease from the control value, in per cent. As to `COCCNC(=O)c1ccc2nnc3ncn(C(C)C)c3c2c1`, the inhibition was -31.7%. With `O=C(NC1CCN(Cc2ccccc2)CC1)c1cn2c(n1)CCCC2`, the inhibition is -18.5%.

`O=C(Nc1ccc(-c2nc3cnccc3o2)c(O)c1)c1ccc(-c2ccccc2)cc1`: the inhibition was -4.15%. `Cn1c(=O)c2c(ncn2Cc2nnc(-c3ccccc3)o2)n(C)c1=O`: the inhibition is 64.8% (active). Take `O=C(/C=C/c1ccc(Cl)cc1)Nc1ccc2c(c1)OCCO2`: the inhibition is -8.51%. As to `COc1ccc(NC(=O)CS(=O)(=O)c2cn(CC(=O)N3CCCC3)c3ccccc23)cc1`, the inhibition is -8.78%. On to `COc1cc(-c2nc3c4cnn(-c5ccccc5)c4ncn3n2)cc(OC)c1OC`, for which the inhibition was -3.12%.

With `Cc1cc(C)n(CCC(=O)NCC2CCOCC2)n1`, the inhibition was -2.76%. The figure for `COc1ccc2ncc(S(=O)(=O)c3ccccc3)c(Nc3ccc(F)cc3)c2c1` is 17.2%. As to `CC(C)(C)C(=O)Cn1c(=O)n(Cc2ccco2)c(=O)c2ccccc21`, the inhibition was -0.0891%. Take `O=[N+]([O-])c1ccc(S(=O)(=O)N2CCN(c3nc4ccccc4s3)CC2)cc1`: the inhibition was -0.0867%.

Turning to `Cc1ccc(N2CC(c3nnc(NC(=O)CCCc4ccccc4)s3)CC2=O)cc1` (configuration not stated), the inhibition is -58.7%. Take `N#Cc1cccc(S(=O)(=O)N2CCC3(CC2)OC(=O)Nc2ccccc23)c1`: the inhibition was 10.6%.

For the molecule `Cc1nonc1C(=O)NCC(=O)N1Cc2ccccc2OC2(CCOCC2)C1`, the inhibition was 20.5%.

As for `O=C(Nc1cccnc1)[C@H]1C[C@@H]2CN(S(=O)(=O)C3CC3)C[C@H]1O2`, the inhibition is -14%.

Take `O=C(Nc1ccc(Cl)cc1F)c1cc(-c2ccccn2)n[nH]1`: the inhibition is 19.3%. Regarding `Cc1ccnc(C2CN(C(=O)CCn3cnc4ccccc43)CCO2)n1` (configuration not stated), the inhibition was 19.3%. As for `COc1cccc(NC(=O)CN2CCN(c3nc4ccc([N+](=O)[O-])cc4s3)CC2)c1`, the inhibition was -52.2%.

In the case of `CC1(C)Cc2c(c(-c3ccco3)nc3sc4c(SCCCc5ccccc5)ncnc4c23)CO1`, the inhibition was 75.7% (active). Turning to `O=C(Cc1ccccc1)Nc1ccc(-c2nc3cnccc3o2)c(O)c1`, the inhibition is 74.3% (active). The figure for `CC(C)c1ccc(OCC(=O)NCc2nnnn2-c2ccc(Cl)cc2)cc1` is 4.83%.

Turning to `Cc1nc(-c2ccccc2)sc1-c1nc(-c2ccccc2)ncc1S(=O)(=O)c1ccccc1`, the inhibition was 63.3% (active).

On to `Cc1cc(C)cc(NC(=O)c2cnc3sc4c(n3c2=O)CCCC4)c1`, for which the inhibition was 3.8%. For the molecule `COCCN1CC[C@@H]2Oc3ccccc3S(=O)(=O)N(Cc3cccnc3)[C@H]2CC1`, the inhibition is -50.1%. As to `CCN1C(=O)CCC12CCCN(S(=O)(=O)c1cccc(C)c1)CC2` (configuration not stated), the inhibition is -101%. Consider `CCOc1ccc2c(c1)c(=O)c(C(=O)c1ccccc1)cn2CC(=O)Nc1ccc(OC)cc1`, for which the inhibition is 93.8% (active). With `Cc1ccc(-n2cc(-c3noc(C(=O)Nc4ccc(F)cc4C)n3)nn2)cc1`, the inhibition is 99% (active).

Turning to `CC(=O)N1CCc2cc(S(=O)(=O)Nc3ccccc3N3CCN(C)CC3)ccc21`, the inhibition is -8.86%. As to `COc1ccc(CC(=O)Nc2ccc3c(c2)CN(C(=O)c2ccco2)CC3)cc1`, the inhibition is 33.2% (active). For `CO\C=C(C(=O)OC)/C(=C\C=C\c1ccccc1)CO`, the inhibition was -79.7%. In the case of `CCc1ccc(C(=O)N2CCN(c3nnc4ccccn34)CC2)cc1`, the inhibition is -1.4%. With `Cn1cc(-c2nc(CN3CCCC3Cn3cccn3)cs2)cn1` (configuration not stated), the inhibition was -48.6%. Take `Cn1nc(C(=O)Nc2ccc(F)cc2)c(=O)c2ccccc21`: the inhibition was -3.42%. The figure for `Cc1cccc(NC(=O)Cn2c(C)ccc(NC(=O)Nc3cccc(C)c3)c2=O)c1` is 26.5%. For `CC(C)Nc1ncnc2c1c(C(=O)N1CCCC1)c1ccccn12`, the inhibition was 55.5% (active). Regarding `COc1ccccc1NS(=O)(=O)c1ccc2oc(Nc3ccc(Cl)c(C(F)(F)F)c3)nc2c1`, the inhibition was -24.6%. On to `COCCn1c(=O)[nH]c2cc(C(=O)NCc3ccc(Cl)cc3)ccc2c1=O`, for which the inhibition is -1.21%. For the molecule `COc1ccc(-c2cnoc2-c2ccc(O)cc2O)cc1OC`, the inhibition was 22%. As to `COc1ccc(-c2noc(CN(C3CCCCC3)S(=O)(=O)c3ccc(OC)cc3)n2)cc1`, the inhibition was 14%.

On to `COc1ccc(-c2nc(C3CC(=O)N(c4ccccc4)C3)no2)cc1` (configuration not stated), for which the inhibition is 12.9%.

`CCOc1ccccc1C(=O)NCC(c1ccco1)N1CCCC1` (configuration not stated): the inhibition is 23.5%. The figure for `COc1cccc(NC(=O)Cn2c(-c3ccccc3)nc(C)cc2=O)c1` is 2.3%.

For `Cc1ccc(CSc2nnc(/C=C/c3ccccc3)o2)cc1`, the inhibition was -1.95%. Regarding `CN1C(=O)C(C)(C)COc2ccc(NS(=O)(=O)c3ccccc3Cl)cc21`, the inhibition was 0.668%. Take `Cc1cc(C)cc(C(=O)N2CCN(c3nnc4ccccn34)CC2)c1`: the inhibition was -9.4%. With `Cc1ccc(-c2cn3ccn(-c4ccc(C)cc4C)c(=O)c3n2)cc1`, the inhibition was 43% (active). Turning to `c1cc(CNCc2ccc3c(c2)OCO3)ccn1`, the inhibition was 11%. The figure for `CS(=O)(=O)c1ccc(CN2CCC3(C/C=C/Cc4ccccc4OCC(=O)NC3)CC2)cc1` is -3.81%; for `O=C(CC1C(=O)OCCN1Cc1ccccc1)Nc1cccc(F)c1` (configuration not stated) it is -10.4%. In the case of `COc1ccc2nc3c(cc2c1)CN(Cc1ccccc1)C(=O)O3`, the inhibition was 20.1%.

Consider `CC(C)=CCC(O)C1=CC(=O)c2c(O)ccc(O)c2C1=O` (configuration not stated), for which the inhibition was -234%. As to `Cc1cc(=O)n(CC(=O)NCc2ccccc2)c(N2CCCC2)n1`, the inhibition was 2.35%. Take `NC(=O)c1ccc(CN2CCC3(CC2)CC3c2nc(-c3cccc(Cl)c3)no2)cc1` (configuration not stated): the inhibition is -39.4%.

Consider `CC1(C(=O)NC2CCCC2)Cn2c(cc3ccccc32)C(=O)N1c1ccc(F)cc1` (configuration not stated), for which the inhibition is 50.7% (active). Under `COc1ccc(CN2Cc3ccccc3OC3(CCC(CO)CC3)C2)c(F)c1` (configuration not stated) stands -66.5%; under `Cc1cccc(-c2nnc3ccc(N4CCC(C(=O)NC(C)Cc5ccco5)CC4)nn23)c1` (configuration not stated), -6.13%.

In the case of `O=c1c(S(=O)(=O)N2CCCC2)cccn1Cc1cc(=O)n2ccccc2n1`, the inhibition was -4.28%.

Turning to `Cc1cc(NC(C)C)n2ncc(-c3ccc(Cl)cc3)c2n1`, the inhibition was -13.7%. For `CC1[C@@H]2[C@@H](C(=O)N3CCOCC3)C[C@H](CN1S(=O)(=O)N(C)C)N2Cc1ccccc1` (some centres not stated), the inhibition is 0.42%. As to `O=C(CCc1nnc2ccc(N3CCCC3)nn12)NCc1ccc(F)cc1`, the inhibition is 29.2%. The figure for `C=C1CCC2[C@](C)(CCC[C@]2(C)C(=O)OC)[C@H]1CCc1ccoc1CNCC(=O)O` (some centres not stated) is -5.45%; for `Cn1cc2nc(SCC(=O)NCc3ccc(Cl)cc3)n(CC3CC3)c(=O)c2n1` it is 38.7% (active). Take `CCN(CC)c1nc2ccccc2nc1C(=O)Nc1ccc(N2CCOCC2)cc1`: the inhibition was -1.27%. The figure for `Nc1ccc(C(=O)OCC(=O)NC2CCCc3ccccc32)cc1[N+](=O)[O-]` (configuration not stated) is 50.4% (active). The figure for `CN1C[C@H]2C[C@H](C(=O)Nc3ccc4c(c3)OCO4)[C@@H](C1)O2` is 6.94%; for `Cc1nn(-c2ccccc2)c2c1C(C(=O)c1ccc(Cl)s1)CC(=O)N2` (configuration not stated) it is 10.5%; for `Cc1nc(-c2ccc(C)c(S(=O)(=O)NCC(=O)Nc3cccc(Cl)c3)c2)no1` it is 7.8%.
